CYP2C9 inhib: inhibitors of human CYP2C9; CYP2C9 Supersomes, luciferin-H conversion, luminescence; inhibition, % at 5 µM; P11712; 20% of 96,000 active;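 active = blocking of liver enzyme CYP2C9 beyond about 50% at 5 µM, limit read from the data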
CYP2C19 act: cytochrome P450 2C19 (human) activation; recombinant CYP2C19, luciferin-H EGE luminescence; hits give high values; 0 = fully inhibited enzyme, 1 = untreated enzyme; AID 1025; P33261; activation factor at 5 µM; 96,000 tested, under 10 active;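 active = activation factor of at least 2 at 5 µM in the primary screen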
Target sequence (P33261 whole entry, looked up): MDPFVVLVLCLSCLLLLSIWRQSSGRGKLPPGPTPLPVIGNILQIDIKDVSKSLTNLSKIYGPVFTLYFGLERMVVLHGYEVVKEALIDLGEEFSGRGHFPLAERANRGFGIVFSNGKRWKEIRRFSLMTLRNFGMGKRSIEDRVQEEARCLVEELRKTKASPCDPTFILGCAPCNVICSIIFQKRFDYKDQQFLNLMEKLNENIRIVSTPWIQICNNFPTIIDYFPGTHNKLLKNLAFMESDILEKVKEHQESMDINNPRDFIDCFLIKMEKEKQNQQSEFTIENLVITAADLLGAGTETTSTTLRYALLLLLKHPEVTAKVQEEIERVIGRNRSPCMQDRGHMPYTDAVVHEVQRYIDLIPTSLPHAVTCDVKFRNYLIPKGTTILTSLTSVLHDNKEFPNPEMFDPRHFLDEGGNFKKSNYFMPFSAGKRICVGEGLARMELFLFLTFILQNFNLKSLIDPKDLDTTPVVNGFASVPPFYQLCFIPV
PostGolgi ctrl: yeast control strain growth, post-Golgi counter-screen; efflux-deficient yeast background strain, growth absorbance A615, 16 h; inhibition, % at 10 µM; 5% of 98,000 active
CYP2C19 inhib: human CYP2C19 inhibition | 21% of 96,000 active | P33261 | CYP2C19 Supersomes, luciferin-H EGE luminescence, 30 min | AID 778 | inhibition, % at 5 µM;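 active = CYP2C19 inhibition above a set limit at 5 µM in the primary screen, cut at about 50% in these data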
CYP2C9 act: CYP2C9 (human) activation; 1.4% of 96,000 active; activation factor at 5 µM; P11712; recombinant CYP2C9, luciferin-H conversion, luminescence; hits give high values; factor 1 = untreated enzyme, 0 = blocked;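 active = activation factor of 2 or more for CYP2C9 at a 5 µM dose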
PostGolgi yeast: growth inhibition of a yeast mutant, post-Golgi transport screen; 0.9% of 98,000 active; post-Golgi transport phenotypic cell assay; inhibition, % at 10 µM;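 note: yeast cells grown in 1536-well plates; yeast grown about 18 h at 30C before absorbance read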
Each line names hits and unclear results; the compound was inactive in the other large screens. A selection: hits, their analogues and other compounds. The true share with any hit is near 32%. Cut-off read from the data, not from the text of the source, unless noted: active = inhibition above about 30%; inactive = the rest.

CCOC(=O)c1cc(-c2ccc(F)cc2)n(CC(=O)N2CCCC2)c1C	none
O=[N+]([O-])c1ccccc1NCCNc1ncc(C(F)(F)F)cc1Cl	none
N#Cc1cc2c(nc1SCC(O)CS(=O)(=O)Cc1ccc(Cl)cc1)CCCC2 (stereo not drawn)	CYP2C9 inhib 81, PostGolgi ctrl 36, CYP2C19 inhib 59
Cc1cc(C)c(C)c(S(=O)(=O)N2CCN(C(=O)c3cc(=O)[nH]c4ccccc34)CC2)c1C	none
COc1ccc(C2(C)NC(=O)N(Cc3cc(Cl)cc4c3OCOC4)C2=O)cc1OC (stereo not drawn)	CYP2C19 inhib 65, CYP2C9 act 2.8
CCOc1ccc(-c2nn3c(-c4ccccc4)nnc3s2)cc1	none
CC(=O)N1CCN(c2ccc(NCc3ccc(C)cc3)cc2)CC1	CYP2C9 inhib 54
Cc1ccc(-c2nc3ncccn3c2Nc2ccc3c(c2)OCCO3)o1	CYP2C9 inhib 53
CCOC(=O)c1c(C)[nH]c(C)c1C(=O)COC(=O)c1ccc(S(=O)(=O)N(CC)CC)cc1	CYP2C9 inhib 97, CYP2C19 inhib 84
Cc1noc(NS(=O)(=O)c2ccc(NC(=O)CCC3CCCCC3)cc2)c1C	none
CCOC(=O)C1=C(C)N=C2SC(C)C(=O)N2C1c1ccc(OC(C)=O)c(OCC)c1 (stereo not drawn)	CYP2C9 inhib 63, CYP2C19 inhib 65
O=C(Nc1ccncc1)c1cn(-c2ccccc2)nc1-c1cccs1	CYP2C9 inhib 93, CYP2C19 inhib 94
CCC(C)NC(=O)C1(C)CCC(=O)N1Cc1ccccc1OC (stereo not drawn)	none
CSC1=C(C#N)C(C)C2=C(CC(C)(C)CC2=O)N1 (stereo not drawn)	none
CCn1c(SCC(=O)N2CCOCC2)nc2c(c1=O)SC(C)C2 (stereo not drawn)	none (no result: CYP2C9 inhib, CYP2C19 act, CYP2C19 inhib, CYP2C9 act)
C=CCn1c(-c2ccc(Cl)cc2)c[nH]c1=S	CYP2C19 inhib 66
O=C(COC(=O)CNS(=O)(=O)c1ccccc1)Nc1ccc(Cl)cn1	none
CCOC(=O)C1CCN(C(=O)Nc2ccc3snnc3c2)CC1	CYP2C19 inhib 51 (no result: PostGolgi ctrl, PostGolgi yeast)
Cc1ccc(-c2nn(-c3cc(Cl)ccc3[N+](=O)[O-])c(=O)c3ccccc23)cc1C	none
Cn1cccc1C(=O)OCc1cc(Cl)cc2c1OCOC2	CYP2C9 act 2.2
N#Cc1c(NC(=O)CCN2C(=O)c3ccccc3C2=O)oc(-c2ccccc2)c1-c1ccccc1	CYP2C9 inhib 82
CN(C)c1ccc(C(=S)N2CCOCC2)cc1Br	CYP2C9 act 2.4
O=C(CSc1ccccn1)Nc1nc2ccc(Br)cc2s1	none
Brc1cccc(-c2n[nH]c(-c3ccccc3)n2)c1	PostGolgi ctrl 43
CCNS(=O)(=O)c1ccc(NS(C)(=O)=O)cc1	none
COc1cccc(CN2CCCN(S(=O)(=O)c3ccc(Br)cc3)CC2)c1	CYP2C19 inhib 79
C=CCNC(=O)c1onc(CSc2ccc(F)cc2)c1C(=O)O	none
CCC(c1nnnn1C1CCCCC1)N(Cc1ccco1)Cc1cc2ccc(OC)cc2[nH]c1=O (stereo not drawn)	CYP2C9 inhib 84, CYP2C19 inhib 95
Cc1ccc2c(c1)c1c3n2CCN(C(=O)CN2CCN(C)CC2)C3CCC1 (stereo not drawn)	none
Cc1cccc(N(C2C=CS(=O)(=O)C2)S(=O)(=O)c2ccccc2)c1 (stereo not drawn)	none
CC(=O)c1c(C)oc2ccc(O)c(CN3CCOCC3)c12	none
O=C(NC1(C(F)(F)F)Oc2ccccc2O1)N1CCCC1	none
Cc1ccc(NC(=O)CSc2nnc(C3CCCCC3)n2N)cc1F	CYP2C9 inhib 71.7, CYP2C19 inhib 84.7, PostGolgi yeast 31.2
Cc1cc(Cl)c(OCCN2C(=O)NC(C)(C)C2=O)c(Br)c1	CYP2C19 inhib 98
Cc1ccc(-n2c(-c3ccccc3)cc(=O)nc2C)cc1	none (no result: CYP2C19 act, CYP2C19 inhib)
COc1ccc(Cc2nn3c(Cn4nnc5ccccc54)nnc3s2)cc1	CYP2C9 inhib 79, CYP2C19 inhib 87
CC(=O)Nc1ccc(S(=O)(=O)N2CCN(Cc3cccnc3)CC2)cc1	none
Cn1cc(Cl)c(C(=O)N2CCN(c3ncccn3)CC2)n1	none (no result: CYP2C9 inhib, CYP2C19 act, CYP2C19 inhib, CYP2C9 act)

Screens deposited in PubChem by several laboratories.
